Most compounds without a hit are left out; they make up all but 6.5% or so of the library.
Giardia kill = Small Molecules that selectively kill Giardia lamblia: qHTS. activity change, % at 7.66 µM, hits read low. 340,000 compounds, 0.15% hits. AID 540267, 2011. Giardia lamblia trophozoite viability; in the data active = activity change below about -80%; inconclusive = between about -30% and that limit;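 note: parasites exposed to compound for two days anaerobically before the ATP read; % is set by controls: 0 for no effect and ±100 for the full control effect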
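ATP-content bioluminescence gauges trophozoite survival. Cells (100/well) receive compound and incubate anaerobically for 48 hrs at 37 deg C; detection reagent follows for 15-30 min at room temperature.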
HT1080 IDH1KD tx = qHTS for induction of synthetic lethality in tumor cells producing 2HG: qHTS for the HT-1080-IDH1KD cell line; HT-1080 IDH1 knockdown viability, ATP luminescence, 48 h; Potency, µM (titrated, usually from 46.1 µM), inactives show at the highest dose activity, negative = toxicity, most hits filed as cytotoxic; 360,000 compounds, 2% hits;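 note: potency is the fitted concentration of half-maximal effect; 0% = DMSO wells and -100% = cell-free medium wells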
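% activity derives from luminescence (CellTiter-Glo), normalised to DMSO and no-cell wells. HT-1080-IDH1KD cells, 750/well, had 48 h compound exposure at 37 °C.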
IL1B secr inh = qHTS for Inhibitors of Inflammasome Signaling: IL-1-beta AlphaLISA Primary Screen | THP-1 LPS/ATP IL-1B secretion, AlphaLISA, 16 h; stronger effect = lower value | activity change, % at 57.5 µM | 360,000 compounds, 4.7% hits; in the data active = activity change below about -50%; inconclusive = mostly about -30% to -49%; note: % is set by controls: 0 for no effect and ±100 for the full control effect
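Secreted IL-1B measured by AlphaLISA bead assay after 16 h compound exposure of THP-1 cells; compounds (final up to 57.5 uM) added 1 h before LPS (250 ng/mL) and ATP (1.25 mM) stimulation; lower signal means less secretion.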
TGFb SMAD3 inh = qHTS for Inhibitors of TGF-b; HepG2 CAGA-GFP TGF-b/SMAD3 reporter, GFP fluorescence, 18 h; TGF-beta stimulated, 500 pg/mL final; Potency, µM (series often up to 46.1 µM), without a hit: at the highest dose activity, negative = inhibition, hits mostly inhibitors; 410,000 compounds, 1.2% hits; AID 588855, 2011; note: potency is the fitted concentration of half-maximal effect; % is set by controls: 0 for no effect and ±100 for the full control effect; nearly all actives have a fitted effect of over 65% in size
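Per well, imaged GFP fluorescence of HEPG2 CAGA-GFP cells gives the signal; cells get compound, then TGF-beta (500 pg/mL final), 18 h at 37 degrees C; %Activity versus -TGF-beta and +DMSO controls.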
HepG2 tox-1 = qHTS for Inhibitors of TGF-b: Cytotox Counterscreen | HepG2 CAGA-GFP viability, ATP luminescence, 18 h | Potency, µM (highest dose often 46.1 µM), inactives show at the highest dose activity change, negative = cytotoxicity, usual class: cytotoxic | 410,000 compounds, 0.76% hits; note: potency is the fitted concentration of half-maximal effect
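HepG2 CAGA-GFP cells (1000/well, DMEM with 1% FBS) received compound, then TGF-beta at 500 pg/mL final, and were incubated 18 hours at 37 degrees C. Viability was read by CellTiter-Glo luminescence. Media-only wells were set as complete cell-killing and DMSO as no toxicity.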
HT1080-NT tox = qHTS for induction of synthetic lethality in tumor cells producing 2HG: qHTS for the HT-1080-NT fibrosarcoma cell line | HT-1080-NT fibrosarcoma viability, CellTiter-Glo ATP luminescence, 48 h | Potency, µM (titrated, usually from 46.1 µM), without a hit: at the top dose activity, negative = less viability, most hits filed as cytotoxic | 360,000 compounds, 1.6% hits;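 note: NT is the 2HG producing partner of a matched IDH1 knockdown line; potency is the fitted concentration of half-maximal effect; 0% = DMSO-treated cells and -100% = media-only wells without cells; nearly all actives have a fitted effect of over 55% in size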
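A 48-hour cytotoxicity screen used HT-1080-NT cells plated 2 hours before compound delivery. ATP-based CellTiter-Glo luminescence measured viability, normalized to DMSO and no-cell controls.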
TGFb confirm = qHTS for Inhibitors of TGF-b: Confirmation of Cherry Picks. shares compounds with TGFb SMAD3 inh. Potency, µM (series often up to 46.1 µM), inactives show at the top dose activity, negative = inhibition, hits mostly inhibitors. 1,600 compounds, 63% hits. HepG2 CAGA-GFP TGF-b reporter, GFP fluorescence, 18 h; cells stimulated with TGF-beta, 500 pg/mL. AID 720534, 2013; note: potency is the fitted concentration of half-maximal effect; % is set by controls: 0 for no effect and ±100 for the full control effect; nearly all actives have a fitted effect of over 65% in size
HepG2 tox-2 = qHTS for Inhibitors of TGF-b: Cytotox Counterscreen for Cherry Picks; AID 720535, 2013; Potency, µM (series often up to 46.1 µM), for inactives: at the top dose activity, negative = cytotoxicity, usual class: inhibitors; 1,600 compounds, 27% hits; shares compounds with TGFb SMAD3 inh; HepG2 CAGA-GFP viability, ATP luminescence, 18 h; cells stimulated with TGF-beta, 500 pg/mL; note: potency is the fitted concentration of half-maximal effect; % is set by controls: 0 for no effect and ±100 for the full control effect; nearly all actives have a fitted effect of over 70% in size
TGFb CCL64 inh = qHTS for Inhibitors of TGF-b: CCL64 Cells Orthogonal Assay for Cherry Picks; shares compounds with TGFb SMAD3 inh; CCL64 CAGA-GFP reporter, TGF-b stimulated, GFP fluorescence, 18 h; Potency, µM (top dose mostly 46.1 µM), without a hit: at the highest dose activity, negative = inhibition, hits mostly inhibitors; 1,600 compounds, 41% hits; note: potency is the fitted concentration of half-maximal effect; nearly all actives have a fitted effect of over 65% in size
TGFb COP inh = qHTS for Inhibitors of TGF-b: Hit Validation in HepG2 Cells using COP promoter; 1,600 compounds, 3% hits; shares compounds with TGFb SMAD3 inh; HepG2 COP-GFP TGF-b reporter, GFP fluorescence, 18 h; cells stimulated by added recombinant TGF-beta; Potency, µM (top dose mostly 46.1 µM), inactives show top-dose activity, negative = inhibition, most hits filed as inhibitors; note: potency is the fitted concentration of half-maximal effect; nearly all actives have a fitted effect of over 70% in size
* = called active by the depositor; ? = inconclusive; . = no result given. Unless noted, calls come from the whole dose curve; as a rule, active = well fitted curve in the direction sought with a large enough effect; inconclusive = small, poorly fitted or top-dose-only effect, or another doubt; inactive = no such curve, though single readings can be large; an effect the other way counts as inactive or inconclusive.

SMILES | Giardia kill | HT1080 IDH1KD tx | IL1B secr inh | TGFb SMAD3 inh | HepG2 tox-1 | HT1080-NT tox | TGFb confirm | HepG2 tox-2 | TGFb CCL64 inh | TGFb COP inh
O=c1[nH]c(C2CCN(S(=O)(=O)c3ccc(S(=O)(=O)NC4CC4)cc3)CC2)nc2c1nnn2Cc1ccc(F)cc1 | -9 | ? | ? | ? | 6% | -21% | . | . | . | .
S=C1NC2(CCCCC2)NN1c1ccccc1 | 9 | ? | 22 | 0% | -1% | ? | . | . | . | .
O=C(Nc1ccccc1C(=O)Nc1nnc(C(F)(F)F)s1)c1ccccc1Cl | -8 | 10µM* | -73* | 3.5µM* | -49% | 10µM* | 5.8µM* | 4.1µM* | 6.5µM* | 74%
COc1ccc2cc(C(=O)N(C)CC(=O)Nc3ccccc3Br)ccc2c1 | -11 | 5% | -11 | -13% | -15% | 2% | . | . | . | .
Cc1ccc(NC(=O)CN2CCC(Cc3ccccc3)CC2)cc1S(=O)(=O)N(C)C | -2 | ? | -54* | 16µM* | -17% | ? | 13µM* | ? | ? | 84%
Oc1ccc(C[C@H]2CNC(=S)N2CC2CCCN2C[C@H](Cc2ccc(O)cc2)N2C[C@H](Cc3ccccc3)N(CC3CCCCCC3)C2=S)cc1 (stereo partly specified) | 10 | -22% | -66* | 7.9µM* | -8% | -11% | 6.5µM* | -8% | 10µM* | 10%
Oc1ccc(C[C@H]2CNC(=S)N2CC2CCCN2C[C@H](Cc2ccc(O)cc2)N2C[C@H](Cc3ccccc3)N(CC3CCCCC3)C2=S)cc1 (stereo partly specified) | -4 | -27% | -72* | 7.9µM* | -1% | -25% | 6.5µM* | ? | ? | -5%
CCC12CN3CC(CC)(CN(C1)C3c1ccc(OCc3ccccc3)cc1)C2=O (stereo unspecified) | . | . | . | 11% | -1% | . | . | . | . | .

Source: PubChem (National Center for Advancing Translational Sciences (NCATS))
